# Screening data deposited in PubChem BioAssay by National Center for Advancing Translational Sciences (NCATS).
# D1 ag = human D1 receptor agonism. HEK293 T-REx D1 cells, calcium flux, agonist mode. activation, % at 2 µM. hit rate 1% among 360,000
# Target sequence (P21728 whole entry, looked up): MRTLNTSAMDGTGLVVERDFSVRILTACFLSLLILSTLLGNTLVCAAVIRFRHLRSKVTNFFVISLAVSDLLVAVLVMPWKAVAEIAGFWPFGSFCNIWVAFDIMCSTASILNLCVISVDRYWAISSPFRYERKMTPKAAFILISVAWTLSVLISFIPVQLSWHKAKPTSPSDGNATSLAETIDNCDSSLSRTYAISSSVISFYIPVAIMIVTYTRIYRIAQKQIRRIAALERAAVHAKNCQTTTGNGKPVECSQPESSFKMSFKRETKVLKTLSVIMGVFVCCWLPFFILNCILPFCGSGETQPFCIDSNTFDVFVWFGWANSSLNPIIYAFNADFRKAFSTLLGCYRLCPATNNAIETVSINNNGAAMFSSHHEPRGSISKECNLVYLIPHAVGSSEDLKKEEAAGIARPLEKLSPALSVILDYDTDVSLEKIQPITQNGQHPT
#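 Tetracycline-induced HEK293 TREx D1 cells, force-coupled to calcium signalling, were dye-loaded with a no-wash calcium kit. Compound was pin-added after a 10 s baseline. Fluorescence was read kinetically at 1 cycle/s for 180 s, with calcium rises flagged as agonism.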
# TRHR ag = agonists of human TRH receptor; P34981; TRHR cells, calcium flux fluo-8, FDSS agonist mode; activation, % at 2 µM; hit rate 0.18% among 360,000; AID 493084
#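 Steps: seed TRHR cells overnight; add fluo-8 no-wash Ca dye, RT 30 min–1.5 h; record 10 s baseline; pin-transfer compounds; monitor fluorescence 1 cycle/s for the agonist window. Calcium increases flag candidate agonists.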
# D1 PAM = enhances dopamine response at the human D1 receptor; P21728; hit rate 0.036% among 360,000; potentiation, % at 10 µM; AID 504651; HEK293 TREx D1 cells, calcium flux, dopamine EC20 potentiation; in the data active means potentiation above about 30%
# TRHR enhancer = allosteric enhancers of human TRH receptor. P34981. TRHR cells, fluo-8 calcium fluorescence, EC20 TRH enhancement. enhancement, % at 2 µM. hit rate 0.66% among 360,000. AID 493056; in the data active means enhancement above about 30%
#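 TRHR-expressing cells loaded with fluo-8 calcium dye were read kinetically (ex 480/em 530) during compound addition, then stimulated with an EC20 of TRH (10 nM final). Enhancement of the Gq-mediated intracellular calcium response was scored.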
# D1 antagonist = antagonists of human D1 dopamine receptor. HEK293 TREx D1 cells, calcium flux, dopamine EC80; stronger effect = lower value. activity change, negative = inhibition, % at 10 µM. hit rate 3.2% among 360,000. AID 504652; in the data active means activity change below about -30%
#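 Allosteric or orthosteric antagonism assessed as attenuation of the calcium response to EC80 dopamine, added 180 s after compound, in induced HEK293 Trex D1 cells loaded with no-wash calcium dye.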
# Glioma ERSR ind = induces the endoplasmic reticulum stress response in human glioma cells; Potency, µM, most hits filed as activators; AID 602332; U87-MG GRP78 promoter luciferase reporter, 16 h; hit rate 0.02% among 420,000; active means well fitted activation curve with a large enough effect; further: series mostly up to about 76 µM; nearly all actives have a fitted effect of over 35% in size
#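 ERSR induction read as luciferase luminescence (Bright-Glo, 10 min at room temperature) in stably transfected human U87-MG glioma cells exposed to compounds for 16 h, using GRP78 as sensor.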
# Hits are given with their value; – = inactive; ? = inconclusive; · = not tested or not shown; ! = not active in a repeat. The list is not random: actives were taken first. Their share in the collection is about 4%. Unless noted, no stated cut-off is given here; in the data, active means activation above about 30%; inactive means the rest.
SMILES,D1 ag,TRHR ag,D1 PAM,TRHR enhancer,D1 antagonist,Glioma ERSR ind
CC(C)Cc1nc(SCC(=O)NCC2CCCO2)c2c(=O)n(C)c(=O)n(C)c2n1 (configuration not stated),–,–,–,–,-92.1,–
O=C(Nc1ccc2c(c1)oc1ccccc12)c1cccnc1,–,–,–,–,-55,–
O=C(CCCc1ccccc1)Nc1ccnn1C1CCN(Cc2ccc(CO)o2)CC1,–,–,–,–,-33.7,–
O=C(C[n+]1ccccc1)Nc1c(Cl)cc(Cl)cc1Cl,–,–,–,39,–,–
COc1cccc(-c2nnc(SCC(=O)NC3CCS(=O)(=O)C3)n2C)c1 (configuration not stated),–,–,–,–,-35,–
O=C(NCCc1ccc(F)cc1)c1ccc(Cl)c(S(=O)(=O)N2CCOCC2)c1,–,–,–,–,-33,–
COc1ccc(C2=CC(=O)C[C@H](c3ccc(OC)cc3)C2)cc1,–,–,–,–,-37.0,–
Cc1cc2oc(C(=O)Nc3ccc(S(=O)(=O)N(C)Cc4ccccc4)cc3)cc(=O)c2cc1C,–,–,–,31,–,–
O=C(NCCc1ccc(Cl)cc1)c1cccs1,–,–,–,–,-32.7,–
CNC(=O)c1nc[nH]c1C(=O)NC,–,–,–,–,–,–
COc1ccccc1NC(=O)c1c(C)cc(C)nc1SCC(=O)Nc1ccc(C)c(C)c1,–,–,–,–,–,–
O=C(NNC(=O)c1ccc(NC(=O)c2ccccc2)cc1)c1ccccc1,59.2,–,–,–,–,–
N#Cc1ccccc1NC(=O)CSc1nnc(-c2ccc(F)cc2)n1-c1ccccc1,–,–,–,–,–,–
CCOc1ccc(C(C)NC(=O)Nc2ccc(F)cc2F)cc1 (configuration not stated),–,–,–,–,-76.7,–
O=C(COc1ccc2c(c1)OCO2)Nc1ccccc1F,–,–,–,–,·,–
CC(C(=O)Nc1nnc(C2CC2)s1)N1C(=O)C2CC=CCC2C1=O (configuration not stated),–,–,–,–,–,–
COC(=O)CN1C(=O)C(O)(CC(=O)c2ccc(Cl)cc2)c2ccccc21 (configuration not stated),–,–,–,–,–,–
CC(=O)N1CC(C)Sc2ccc(S(=O)(=O)NCCc3ccc(C)cc3)cc21 (configuration not stated),31,–,–,–,–,–
O=C(CN1C(=O)/C(=C/c2ccccc2F)Oc2ccccc21)N1CCN(c2ccccn2)CC1,–,–,–,–,–,–
CCN(CC(=O)Nc1cc(C)nn1-c1nc(C)cc(C)n1)Cc1ccccc1,–,–,–,33,–,–
COC(=O)c1c(C)[nH]c(C(=O)OCC(=O)NCC(C)C)c1C,–,–,–,–,–,–
CCOC(=O)/C=C1\SCC(=O)N1CC(=O)Nc1ccc2c(c1)CCC2,–,–,–,–,–,–
CCOC(=O)C(Cc1ccccc1)NS(=O)(=O)c1ccc(NC(C)=O)cc1 (configuration not stated),–,–,–,–,-31,–
COc1ccc(OC)c(NC(=O)CN2c3cccc4cccc(c34)S2(=O)=O)c1,·,·,·,·,·,–
CNCCOc1ccccc1C(C)(C)C,–,–,–,–,–,–
SMILES,D1 ag,TRHR ag,D1 PAM,TRHR enhancer,D1 antagonist,Glioma ERSR ind
CCCC(C)C(=O)Nc1ccc(Cl)cn1 (configuration not stated),–,–,–,–,-34.3,?
O=C(c1cccs1)c1ccc(-c2cccs2)s1,70.3,–,–,–,-37.7,–
CCc1ccc(NC(=O)Nc2cccc(OC)c2)cc1,–,–,–,–,-31.4,–
CC(C)N1CN=C(Nc2nc3ccccc3o2)NC1,–,–,–,31.0,–,–
O=C(c1ccncc1)N(Cc1ccco1)Cc1cc2ccccc2[nH]c1=O,–,–,–,–,–,–
CC(=O)Oc1ccc2oc3c(c2c1)C(=O)CCC3,–,–,–,–,–,–
CC(C)(C)C(=O)/C=c1\s/c(=C\c2ccc(-c3ccc([N+](=O)[O-])cc3)o2)c(=O)n1CC(=O)NC(N)=O,894,215,–,–,–,–
COc1ccc(NC(=O)CSc2nc3c([nH]c4ccccc43)c(=O)n2-c2ccccc2)c(OC)c1,–,–,–,–,–,–
CCOC(=O)C(C)Sc1snnc1C (configuration not stated),·,·,·,·,·,–
Cn1c(N)c(C(=O)COC(=O)/C=C/c2cccc(Br)c2)c(=O)n(C)c1=O,–,–,–,–,-33,–
COC(=O)c1ccc(NS(=O)(=O)c2ccc3[nH]c(=O)oc3c2)cc1,–,–,–,–,-30,–
CN(C(=O)c1cc2c(Cl)nc3ccccc3c2s1)c1cccc(C(F)(F)F)c1,–,–,–,–,–,–
CN(C)S(=O)(=O)N1CCC(n2nccc2NC(=O)CCc2ccccc2)CC1,–,–,–,–,-43.5,–
CC(C)C(=O)NNC(=O)c1csc(-c2cccs2)n1,–,–,–,31.6,–,–
O=C(CCn1ccc2cc(S(=O)(=O)N3CCCC3)ccc21)NCc1ccccc1F,–,–,–,–,-31.3!,–
O=[N+]([O-])c1ccc(N2CCN(C(=S)NCc3ccc(Cl)cc3)CC2)cc1,–,–,–,–,–,–
OC(CNc1ccccc1)COc1ccc(OCC(O)CNc2ccccc2)cc1 (configuration not stated),–,–,–,–,-40,–
O=C1C=C(N(CCO)Cc2ccccc2)c2ccccc2C1=O,–,–,–,39,–,–
O=C(NCCc1ccccc1)c1ccccc1F,–,–,–,–,-36,–
COc1ccc(C(CNC(=O)c2ccc(N3CCCC3=O)cc2)N(C)C)cc1 (configuration not stated),–,–,–,–,–,–
O=S(=O)(CCN1CCOCC1)c1ccc(Cl)cc1,·,·,·,·,·,–
CC(c1ccccc1)N1CCC(CNC(=S)Nc2cccc(Cl)c2)C1 (configuration not stated),45,–,–,–,-54,–
CCCCNC(=O)CN1C(=O)COc2ccc(S(=O)(=O)N3CCCC3)cc21,–,–,–,–,–,–
Cn1c(N)c(C(=O)COC(=O)/C=C/c2ccc(F)cc2)c(=O)n(C)c1=O,–,–,–,–,–,–
CC(C)c1ccc(NC(=O)Cn2c(=O)oc3cc(S(=O)(=O)N4CCCC4)ccc32)cc1,–,–,–,–,-36,–
COc1ccc(CNC(=O)c2cnc3ccc(C)cn3c2=O)cc1,–,–,–,–,–,–
COc1cccc(N2CC(NC(=O)C(=O)c3c[nH]c4ccccc34)CC2=O)c1 (configuration not stated),–,–,–,–,-35,–
Cc1cccc(NC(=O)CSc2nc3[nH]c(=O)cc(O)c3s2)c1,–,–,–,–,-32,–
